# Reference: paper PMC9574860, “Chemical Toolkit for PARK7: Potent, Selective, and High-Throughput” (Journal of Medicinal Chemistry, 2022)
# The campaign covered roughly 7,900 compounds. About 400 (5.1%) showed an effect of 50% or more. This excerpt belongs to a sample that is enriched for strong results.
# Target: Parkinson's disease protein 7 (PARK7/DJ1) (human, UniProt Q99497)
# Experiment: primary screen, percent inhibition; read as competition with a fluorescent probe by fluorescence polarization; higher = more effect of the substance
# Details: 100 µM
# Outline: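 Covalent fragments at 100 μM final were incubated 2 h with 0.2 μM PARK7, then 20 nM probe JYQ-107 added for a further 2 h. Fluorescence polarization read at 480/520 nm; relative FP loss versus reference controls gave remaining enzyme activity.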
# Chain of Parkinson's disease protein 7 (PARK7/DJ1) (Q99497 whole entry, looked up): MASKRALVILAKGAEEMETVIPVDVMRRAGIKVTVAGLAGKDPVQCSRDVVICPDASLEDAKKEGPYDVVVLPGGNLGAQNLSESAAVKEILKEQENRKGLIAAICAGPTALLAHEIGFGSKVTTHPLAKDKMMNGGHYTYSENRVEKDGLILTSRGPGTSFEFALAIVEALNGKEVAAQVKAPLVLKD
row,Compound,Inhibition %
1,COc1ccccc1CNC(=O)CCl,28%
2,CCn1c(N)c(C(=O)CCl)c(=O)[nH]c1=O,4.93%
3,CC1(C2CC2)CCN(c2cncc(C#N)n2)CC1,6.7%
4,Cc1ccc(-c2nnc(SC3CC(C)OC3=O)o2)cc1 (stereo not shown),7.51%
5,C=CC(=O)NCC1CCCOC1c1ccc(C)cc1 (stereo not shown),9.55%
6,CCOC(=O)C1CCCN(C(=O)CCl)C1 (stereo not shown),74.4%
7,O=C(c1cccs1)N1CCC(CS(=O)(=O)F)C1 (stereo not shown),97.1%
8,O=C1CCN1c1ccccc1,5.28%
9,CN(Cc1ccccc1Cl)C(=O)n1ccnc1,2.68%
10,COc1cc(C=C(C#N)C(=O)NC(C)C)cc(Cl)c1O,-0.272%
11,Cl.O=C(CCl)Nc1ccncc1,14.4%
12,c1csc(COCC2CO2)c1 (stereo not shown),0.211%
13,CCn1c(C)cc(C(=O)CCl)c1C,56%
14,C=CC(=O)NCCc1cnn(C)c1,3.91%
15,COCC(C)NS(=O)(=O)C=Cc1ccc(Cl)cc1 (stereo not shown),13.7%
16,C=CC(=O)NCC1c2ccccc2C(=O)N1C (stereo not shown),7.14%
17,N#Cc1nccn1Cc1ccc(F)cc1F,68.3%
18,COc1ccc(NS(=O)(=O)C=Cc2ccccc2)cc1,1.18%
19,CCC(C)c1ccccc1NC(=O)CCl (stereo not shown),16.8%
20,C=CC(=O)N1CCC(NC(=O)c2oc(C)cc2C)CC1,3.91%
21,N#Cc1cccc(S(=O)(=O)F)c1,97.3%

row,Compound,Inhibition %
1,Cc1nn(C)c(Cl)c1C=CC(=O)N1CCC(C(=O)O)C1.Cl (stereo not shown),7.34%
2,CC(=O)c1ccc(N2CCN(C(=O)CCl)CC2)c(F)c1,11%
3,O=C(CCl)Nc1ccon1,14.8%
4,O=S(=O)(F)CCc1ccccc1,4.21%
5,N#CC(=Cc1ccccc1OCC(F)(F)F)C(N)=O,22.7%
6,O=C(CCl)c1ccc(CC(=O)N2CCOCC2)s1,7.37%
7,N#Cc1ccc(N2CCC3(CCOC3)C2)cn1 (stereo not shown),-4.97%
8,COCC(=O)Nc1ccc(S(=O)(=O)F)cc1,13.6%
9,COc1ccc(C(=O)CCl)c2c1C(=O)CO2,64.2%
10,N#Cc1ncn(CCOc2ccccc2Cl)n1,8.15%
11,CCN(CC)S(=O)(=O)c1ccc(NC(=O)CCl)cc1,90.5%
12,Cc1nc(C2CC2)nc(S)c1C(=O)O,51.1%
13,Cn1ncc(C(F)(F)F)c1B1OC(C)(C)C(C)(C)O1,8.08%
14,COc1ccc(C(=O)CCl)cc1Cl,95.9%
15,Cl.O=C(CCl)NCCc1cccc2cccnc12,30.3%
16,C=CC(=O)N1CCN(c2ccc(OC)cn2)CC1,5.59%
17,O=C(CCl)Nc1ccc(I)cc1,93.2%
18,O=C(CCl)N1CCN(S(=O)(=O)c2ccccc2)CC1,8.48%
19,CC1(C)OB(c2cc(CN3CCCC3)ccc2F)OC1(C)C,3.85%
20,N#Cc1ccc(N2CCCC(C(N)=O)C2)cn1 (stereo not shown),6.47%
21,CC(C)c1nc(C(C)Nc2ccc(C#N)nc2)cs1 (stereo not shown),3.63%

row,Compound,Inhibition %
1,N#CC(=Cc1cnn(-c2ccccc2)c1)C(=O)O,10.6%
2,O=C(c1ccccc1)N1CCN(C(=O)n2ccnc2)CC1,2.18%
3,CC1CC(C)CC2(C1)NC(=O)N(CCC1OCCO1)C2=O (stereo not shown),2.2%
4,C=CC(=O)N1CCN(c2cccc(OC(F)F)c2)CC1,6.79%
5,COc1cccc(CN(C)C(=O)CCl)c1OC,74.5%
6,CC(=O)c1ccc(NC(=O)CCl)cc1,45.4%
7,C=CC(=O)Nc1ccc(F)c(F)c1,7.82%
8,Cl.O=C(CCl)N1CCN(Cc2cccs2)CC1,3.64%
9,N#Cc1c(Cl)nc2sccn12,4.22%
10,O=C1CCC(=O)N1CC(=O)N1CCCc2ccccc21,10.8%
11,Cc1ccccc1CC(=O)NNC(=O)CCl,24%
12,C=CC(=O)N1CCc2c(cccc2C(F)(F)F)C1,-3.37%
13,CC1CCCCC1NC(=O)Cn1cnc(C#N)n1 (stereo not shown),5.45%
14,COc1ccc(S(=O)(=O)n2ccc(C)n2)cc1C,2.32%
15,O=C(CCl)c1ccoc1,76.6%
16,O=S(=O)(F)c1ccccc1Br,44.3%
17,COc1ccc2cc(CN(C)C(=O)CCl)ccc2c1,8%
18,O=S(=O)(F)c1ccc(S(=O)(=O)Nc2ccnnc2)cc1,8.23%
19,CC1(C)OB(c2ccc(F)cc2[N+](=O)[O-])OC1(C)C,3.67%
20,C=CC(=O)N1CCCC(N(C)Cc2noc(C)n2)CC1 (stereo not shown),1.13%
21,Cc1cc(C(=O)Cn2cnc(C#N)n2)c(C)s1,2.94%

row,Compound,Inhibition %
1,CCC1CN(C(=O)CCl)CCO1 (stereo not shown),33.6%
2,O=C(CCCl)Nc1cccc(Cl)c1,-0.704%
3,O=C(CCCl)Nc1ccc2c(c1)OCO2,13.1%
4,C=CC(=O)NCC1(C)CCOC2(CCC2)C1 (stereo not shown),13.5%
5,C=CC(=O)NCC1(C)OCCc2sccc21 (stereo not shown),16.4%
6,O=c1[nH]nc(-c2cccs2)o1,12.1%
7,Cc1nc(-c2ccco2)nc(S)c1C(=O)O,1.46%
8,COc1ccccc1NS(=O)(=O)C=Cc1ccccc1,7.7%
9,O=c1[nH]c(=O)n(C2CC2)c2nc(C3CC3)nc(S)c12,3.15%
10,O=C(CCl)NCCOc1cccc(Cl)c1,17.8%
11,O=C(CCl)c1ccc(F)c(Cl)c1,99.2%
12,C=CC(=O)NC1COc2cc(Cl)ccc2C1 (stereo not shown),6.51%
13,O=C(CCl)Nc1ccc(Oc2ccccc2Cl)cc1,93.7%
14,O=C1COc2ccc(C(=O)CCl)cc2N1,8.16%
15,COc1ccc(N2CCN(CC3CO3)CC2)cc1 (stereo not shown),12.9%
16,CN(C)C(=O)c1csc(C(=O)CCl)c1,67.8%
17,CCOC(=O)c1ccc(NC(=O)CCl)cc1,56.5%
18,CCN(CC)C(=O)Oc1ccc(N2CCCC2)cc1,-3.98%
19,CCN(CC)C(=O)c1ccc(NC(=O)CCl)cc1,43.2%
